# Article PMC7862700, “An all-to-all approach to the identification of sequence-specific readers for epigenetic DNA modifications on cytosine”
# Legend:
# Assay in all cases: DAPPL (digital affinity profiling via proximity ligation, sequencing); 10 mM Tris-HCl pH 7.5, 50 mM NaCl, 1 mM DTT, 4% glycerol, room temperature, 30 min; GST-TFs on glutathione beads, 16-mer random dsDNA library, 0.1% formaldehyde crosslink after washing; high values mean tight binding
# FLI1 = target: T1, FLI1 (Homo sapiens, UniProt Q01543 1-452); conditions: protein: recombinant; tags: N-terminal GST; dsDNA, one strand shown
# T1 sequence: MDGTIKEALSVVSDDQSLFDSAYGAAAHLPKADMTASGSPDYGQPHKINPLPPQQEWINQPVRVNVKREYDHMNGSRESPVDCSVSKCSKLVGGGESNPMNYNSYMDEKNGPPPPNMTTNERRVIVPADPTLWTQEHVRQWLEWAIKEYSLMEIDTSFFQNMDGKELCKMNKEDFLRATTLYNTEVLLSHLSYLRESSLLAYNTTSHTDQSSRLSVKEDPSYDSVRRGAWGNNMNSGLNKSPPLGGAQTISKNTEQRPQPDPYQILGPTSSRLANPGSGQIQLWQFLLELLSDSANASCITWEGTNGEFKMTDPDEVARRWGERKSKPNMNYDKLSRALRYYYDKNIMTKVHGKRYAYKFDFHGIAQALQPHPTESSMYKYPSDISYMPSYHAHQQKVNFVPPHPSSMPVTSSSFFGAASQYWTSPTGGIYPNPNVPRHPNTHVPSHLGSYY
# Method in brief: (§1)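 Binding signal is each hexamer's read frequency for a factor divided by its frequency in the tag-only sample. The factors were GST-fused human transcription factors from yeast, captured on glutathione beads, DNA-barcoded and pooled with that sample. Pools were incubated with 200 nmole of a random double-stranded 16-mer DNA library in Tris/NaCl/DTT/glycerol buffer at room temperature for 30 min, then washed, crosslinked with 0.1% formaldehyde, proximity-ligated with BsaI/T4 ligase (1 h, 37 °C), PCR-amplified and sequenced on an Illumina NextSeq500.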
# ELK1 = target: T2, ELK1 (Homo sapiens, UniProt P19419 1-428); conditions: protein: recombinant; tags: N-terminal GST; dsDNA, one strand shown
# T2 sequence: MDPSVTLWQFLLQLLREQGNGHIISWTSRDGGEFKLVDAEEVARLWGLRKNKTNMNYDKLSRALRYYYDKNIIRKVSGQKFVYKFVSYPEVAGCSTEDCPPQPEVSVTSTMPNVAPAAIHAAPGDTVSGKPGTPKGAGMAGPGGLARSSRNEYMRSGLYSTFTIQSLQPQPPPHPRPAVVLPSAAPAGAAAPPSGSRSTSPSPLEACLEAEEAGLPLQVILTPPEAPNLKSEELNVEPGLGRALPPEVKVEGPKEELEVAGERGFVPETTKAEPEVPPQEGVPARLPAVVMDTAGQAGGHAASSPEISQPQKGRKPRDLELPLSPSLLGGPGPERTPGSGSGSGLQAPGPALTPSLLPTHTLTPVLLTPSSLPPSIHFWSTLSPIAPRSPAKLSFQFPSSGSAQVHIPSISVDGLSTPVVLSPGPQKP
# Method in brief: as §1
# GABPA = target: T3, GABPA (Homo sapiens, UniProt Q06546 1-454); conditions: protein: recombinant; tags: N-terminal GST; dsDNA, one strand shown
# T3 sequence: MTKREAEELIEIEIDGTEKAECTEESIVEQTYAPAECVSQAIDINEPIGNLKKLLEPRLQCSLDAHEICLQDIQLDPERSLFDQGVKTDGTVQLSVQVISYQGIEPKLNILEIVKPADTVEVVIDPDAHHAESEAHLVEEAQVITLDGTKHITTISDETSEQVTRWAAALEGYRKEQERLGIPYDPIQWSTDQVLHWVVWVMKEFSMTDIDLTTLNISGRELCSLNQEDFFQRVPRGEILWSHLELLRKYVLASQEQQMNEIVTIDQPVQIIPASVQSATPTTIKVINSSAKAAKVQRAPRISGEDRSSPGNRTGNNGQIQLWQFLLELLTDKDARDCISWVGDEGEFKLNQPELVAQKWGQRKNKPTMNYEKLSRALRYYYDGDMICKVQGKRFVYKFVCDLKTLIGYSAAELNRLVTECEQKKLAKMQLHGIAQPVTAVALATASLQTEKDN
# Method in brief: as §1
# ERG = target: T4, ERG (Homo sapiens, UniProt P11308 1-479); conditions: protein: recombinant; tags: N-terminal GST; dsDNA, one strand shown
# T4 sequence: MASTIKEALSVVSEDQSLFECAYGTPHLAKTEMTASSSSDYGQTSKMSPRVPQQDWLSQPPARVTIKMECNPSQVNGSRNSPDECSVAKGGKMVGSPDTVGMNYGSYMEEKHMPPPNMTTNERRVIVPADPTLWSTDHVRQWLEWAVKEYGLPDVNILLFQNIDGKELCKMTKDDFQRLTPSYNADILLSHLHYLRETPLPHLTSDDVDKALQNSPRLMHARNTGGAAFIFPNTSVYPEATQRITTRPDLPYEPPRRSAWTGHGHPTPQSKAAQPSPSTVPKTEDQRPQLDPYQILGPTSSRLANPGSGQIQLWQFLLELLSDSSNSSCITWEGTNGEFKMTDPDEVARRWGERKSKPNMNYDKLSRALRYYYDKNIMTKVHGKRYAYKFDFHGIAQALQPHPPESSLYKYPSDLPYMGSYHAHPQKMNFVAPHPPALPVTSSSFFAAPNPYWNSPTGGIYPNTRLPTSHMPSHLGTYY
# Method in brief: as §1
# ELF1 = ELF1 (Homo sapiens, UniProt P32519 1-619); conditions: protein: recombinant; tags: N-terminal GST; dsDNA, one strand shown
# Method in brief: as §1
# EHF = target: T5, EHF (Homo sapiens, UniProt Q9NZC4 1-300); conditions: protein: recombinant; tags: N-terminal GST; dsDNA, one strand shown
# T5 sequence: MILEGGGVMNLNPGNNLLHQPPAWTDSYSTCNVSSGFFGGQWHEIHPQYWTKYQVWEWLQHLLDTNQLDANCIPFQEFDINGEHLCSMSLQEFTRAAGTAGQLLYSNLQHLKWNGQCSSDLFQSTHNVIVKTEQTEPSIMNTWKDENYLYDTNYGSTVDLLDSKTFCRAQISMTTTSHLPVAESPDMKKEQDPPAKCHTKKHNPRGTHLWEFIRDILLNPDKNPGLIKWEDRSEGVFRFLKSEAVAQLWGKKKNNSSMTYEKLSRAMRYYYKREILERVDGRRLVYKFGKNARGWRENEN
# Method in brief: as §1
# SPI1 = SPI1 (Homo sapiens, UniProt P17947 1-270); conditions: protein: recombinant; tags: N-terminal GST; dsDNA, one strand shown
# Method in brief: as §1
# SPIB = SPIB (Homo sapiens, UniProt Q01892 1-262); conditions: protein: recombinant; tags: N-terminal GST; dsDNA, one strand shown
# Method in brief: as §1
# ELK3 = target: T6, ELK3 (Homo sapiens, UniProt P41970 1-407); conditions: protein: recombinant; tags: N-terminal GST; dsDNA, one strand shown
# T6 sequence: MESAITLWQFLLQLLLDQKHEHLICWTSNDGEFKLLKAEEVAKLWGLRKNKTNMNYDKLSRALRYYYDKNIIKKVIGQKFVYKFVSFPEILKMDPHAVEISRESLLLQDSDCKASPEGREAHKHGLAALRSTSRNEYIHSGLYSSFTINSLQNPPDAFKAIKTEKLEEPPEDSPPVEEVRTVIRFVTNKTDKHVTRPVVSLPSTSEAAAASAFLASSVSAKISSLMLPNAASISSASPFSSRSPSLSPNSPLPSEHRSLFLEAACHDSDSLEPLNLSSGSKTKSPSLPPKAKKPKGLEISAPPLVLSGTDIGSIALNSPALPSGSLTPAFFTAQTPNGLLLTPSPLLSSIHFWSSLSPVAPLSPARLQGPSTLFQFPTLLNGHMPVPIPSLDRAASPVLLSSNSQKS
# Method in brief: as §1
# FEV = target: T7, FEV (Homo sapiens, UniProt Q99581 1-238); conditions: protein: recombinant; tags: N-terminal GST; dsDNA, one strand shown
# T7 sequence: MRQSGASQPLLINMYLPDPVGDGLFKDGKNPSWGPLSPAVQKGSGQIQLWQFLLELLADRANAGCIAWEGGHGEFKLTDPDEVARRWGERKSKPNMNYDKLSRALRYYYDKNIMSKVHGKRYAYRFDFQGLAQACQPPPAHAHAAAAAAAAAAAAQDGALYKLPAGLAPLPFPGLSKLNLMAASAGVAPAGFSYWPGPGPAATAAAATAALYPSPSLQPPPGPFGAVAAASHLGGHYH
# Method in brief: as §1
# ETV5 = ETV5 (Homo sapiens, UniProt P41161 1-510); conditions: protein: recombinant; tags: N-terminal GST; dsDNA, one strand shown
# Method in brief: as §1
# HSF1 = HSF1 (Homo sapiens, UniProt Q00613 1-529); conditions: protein: recombinant; tags: N-terminal GST; chain copies: 3; dsDNA, one strand shown
# Method in brief: as §1
# SPIC = target: T8, SPIC (Homo sapiens, UniProt Q8N5J4 1-248); conditions: protein: recombinant; tags: N-terminal GST; dsDNA, one strand shown
# T8 sequence: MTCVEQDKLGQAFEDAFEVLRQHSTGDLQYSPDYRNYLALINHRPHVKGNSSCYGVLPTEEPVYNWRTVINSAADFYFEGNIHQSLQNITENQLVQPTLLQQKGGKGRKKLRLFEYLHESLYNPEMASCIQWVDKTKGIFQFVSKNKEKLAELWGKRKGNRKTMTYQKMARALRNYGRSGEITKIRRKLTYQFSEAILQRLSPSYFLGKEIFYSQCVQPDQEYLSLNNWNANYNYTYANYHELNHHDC
# Method in brief: as §1
# ELF4 = ELF4 (Homo sapiens, UniProt Q99607 1-663); conditions: protein: recombinant; tags: N-terminal GST; dsDNA, one strand shown
# Method in brief: as §1
# ELK4 = target: T9, ELK4 (Homo sapiens, UniProt P28324-2 1-405); conditions: protein: recombinant; tags: N-terminal GST; dsDNA, one strand shown
# T9 sequence: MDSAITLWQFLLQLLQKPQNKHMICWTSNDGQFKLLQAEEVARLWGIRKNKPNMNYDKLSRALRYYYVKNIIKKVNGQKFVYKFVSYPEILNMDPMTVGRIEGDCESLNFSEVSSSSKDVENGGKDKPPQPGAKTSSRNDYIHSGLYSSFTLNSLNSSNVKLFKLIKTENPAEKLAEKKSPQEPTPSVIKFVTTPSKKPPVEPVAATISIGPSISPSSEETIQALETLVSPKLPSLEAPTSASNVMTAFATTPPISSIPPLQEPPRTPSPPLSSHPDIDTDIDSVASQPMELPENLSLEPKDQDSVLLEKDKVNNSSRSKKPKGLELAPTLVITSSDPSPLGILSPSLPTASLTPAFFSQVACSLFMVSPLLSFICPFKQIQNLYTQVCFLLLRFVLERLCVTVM
# Method in brief: as §1
# ETV2 = target: T10, ETV2 (Homo sapiens, UniProt O00321 1-342); conditions: protein: recombinant; tags: N-terminal GST; dsDNA, one strand shown
# T10 sequence: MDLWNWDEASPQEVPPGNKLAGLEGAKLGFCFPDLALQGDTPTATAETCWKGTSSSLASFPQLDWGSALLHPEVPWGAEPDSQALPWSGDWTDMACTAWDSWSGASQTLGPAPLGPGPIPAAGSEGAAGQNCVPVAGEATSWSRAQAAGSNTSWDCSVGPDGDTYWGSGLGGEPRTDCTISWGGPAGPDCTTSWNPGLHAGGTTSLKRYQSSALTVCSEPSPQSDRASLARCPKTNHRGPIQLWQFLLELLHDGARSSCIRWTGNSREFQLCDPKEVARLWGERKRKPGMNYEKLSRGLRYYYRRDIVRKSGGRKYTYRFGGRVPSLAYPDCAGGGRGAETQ
# Method in brief: as §1
# ELF3 = target: T11, ELF3 (Homo sapiens, UniProt P78545 1-371); conditions: protein: recombinant; tags: N-terminal GST; dsDNA, one strand shown
# T11 sequence: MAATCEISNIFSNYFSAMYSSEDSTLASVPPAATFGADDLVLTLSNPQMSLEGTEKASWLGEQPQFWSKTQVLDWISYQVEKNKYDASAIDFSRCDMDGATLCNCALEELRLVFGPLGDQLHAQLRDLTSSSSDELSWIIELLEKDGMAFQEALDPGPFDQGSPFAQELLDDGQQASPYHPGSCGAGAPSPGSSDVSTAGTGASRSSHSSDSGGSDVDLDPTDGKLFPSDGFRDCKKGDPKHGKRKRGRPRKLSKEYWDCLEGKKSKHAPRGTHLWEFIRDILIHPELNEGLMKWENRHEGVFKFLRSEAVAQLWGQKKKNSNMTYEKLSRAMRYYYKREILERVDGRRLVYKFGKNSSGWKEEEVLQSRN
# Method in brief: as §1
# CRX = CRX (Homo sapiens, UniProt O43186 1-299); conditions: protein: recombinant; tags: N-terminal GST; dsDNA, one strand shown
# Method in brief: as §1
# ETV1 = ETV1 (Homo sapiens, UniProt P50549 1-477); conditions: protein: recombinant; tags: N-terminal GST; dsDNA, one strand shown
# Method in brief: as §1
# ELF4, sequence (Q99607 whole entry): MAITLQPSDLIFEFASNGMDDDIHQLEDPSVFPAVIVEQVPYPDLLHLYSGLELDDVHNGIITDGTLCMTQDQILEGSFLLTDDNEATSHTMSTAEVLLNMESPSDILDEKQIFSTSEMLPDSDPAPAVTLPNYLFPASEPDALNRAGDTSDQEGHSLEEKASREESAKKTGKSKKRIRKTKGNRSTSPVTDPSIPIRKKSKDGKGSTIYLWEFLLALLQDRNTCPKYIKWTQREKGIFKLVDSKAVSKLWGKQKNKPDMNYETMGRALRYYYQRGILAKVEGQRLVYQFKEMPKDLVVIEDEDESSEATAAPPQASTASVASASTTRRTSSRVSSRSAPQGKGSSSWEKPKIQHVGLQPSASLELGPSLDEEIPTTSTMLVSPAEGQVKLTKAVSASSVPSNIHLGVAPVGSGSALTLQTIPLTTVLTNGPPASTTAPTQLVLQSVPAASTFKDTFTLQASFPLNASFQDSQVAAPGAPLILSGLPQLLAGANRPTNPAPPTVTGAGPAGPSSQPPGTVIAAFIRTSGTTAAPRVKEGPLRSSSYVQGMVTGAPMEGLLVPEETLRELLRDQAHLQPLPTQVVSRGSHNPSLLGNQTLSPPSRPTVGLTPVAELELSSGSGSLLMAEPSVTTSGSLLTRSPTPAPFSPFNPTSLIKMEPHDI
# CRX, sequence (O43186 whole entry): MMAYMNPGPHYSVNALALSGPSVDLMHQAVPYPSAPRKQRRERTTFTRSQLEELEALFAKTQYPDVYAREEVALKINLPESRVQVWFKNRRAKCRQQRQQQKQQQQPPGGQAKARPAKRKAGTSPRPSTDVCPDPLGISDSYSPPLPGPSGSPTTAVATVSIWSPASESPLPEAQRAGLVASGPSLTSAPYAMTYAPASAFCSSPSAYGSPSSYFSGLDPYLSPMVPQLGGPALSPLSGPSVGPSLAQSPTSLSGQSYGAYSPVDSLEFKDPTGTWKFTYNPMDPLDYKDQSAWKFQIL
# ETV1, sequence (P50549 whole entry): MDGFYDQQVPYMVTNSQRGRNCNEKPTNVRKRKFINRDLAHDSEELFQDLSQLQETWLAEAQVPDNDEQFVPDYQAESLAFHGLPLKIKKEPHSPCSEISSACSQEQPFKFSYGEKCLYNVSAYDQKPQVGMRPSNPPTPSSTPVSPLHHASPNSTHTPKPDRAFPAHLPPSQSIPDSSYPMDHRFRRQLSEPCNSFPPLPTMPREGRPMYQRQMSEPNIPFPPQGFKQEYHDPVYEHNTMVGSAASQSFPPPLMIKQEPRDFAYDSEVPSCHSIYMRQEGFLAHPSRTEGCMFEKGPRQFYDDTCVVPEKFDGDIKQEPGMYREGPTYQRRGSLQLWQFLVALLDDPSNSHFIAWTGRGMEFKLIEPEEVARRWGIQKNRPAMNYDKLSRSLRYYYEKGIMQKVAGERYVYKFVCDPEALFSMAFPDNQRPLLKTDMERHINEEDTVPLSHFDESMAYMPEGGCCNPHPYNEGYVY
# HSF1, sequence (Q00613 whole entry): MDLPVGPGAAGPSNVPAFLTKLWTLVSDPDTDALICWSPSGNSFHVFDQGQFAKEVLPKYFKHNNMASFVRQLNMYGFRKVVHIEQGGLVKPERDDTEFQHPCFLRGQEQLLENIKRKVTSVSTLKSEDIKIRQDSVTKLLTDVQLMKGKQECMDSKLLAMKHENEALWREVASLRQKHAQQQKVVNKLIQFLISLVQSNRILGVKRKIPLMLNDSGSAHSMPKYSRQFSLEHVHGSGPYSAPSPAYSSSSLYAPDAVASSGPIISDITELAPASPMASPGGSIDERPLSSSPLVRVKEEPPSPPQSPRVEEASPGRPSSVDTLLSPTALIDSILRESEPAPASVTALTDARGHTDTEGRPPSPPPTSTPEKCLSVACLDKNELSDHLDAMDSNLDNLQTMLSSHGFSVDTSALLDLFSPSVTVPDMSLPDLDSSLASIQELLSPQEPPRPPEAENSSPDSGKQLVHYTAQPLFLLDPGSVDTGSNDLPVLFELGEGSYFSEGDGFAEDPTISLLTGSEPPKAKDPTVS
# ELF1, sequence (P32519 whole entry): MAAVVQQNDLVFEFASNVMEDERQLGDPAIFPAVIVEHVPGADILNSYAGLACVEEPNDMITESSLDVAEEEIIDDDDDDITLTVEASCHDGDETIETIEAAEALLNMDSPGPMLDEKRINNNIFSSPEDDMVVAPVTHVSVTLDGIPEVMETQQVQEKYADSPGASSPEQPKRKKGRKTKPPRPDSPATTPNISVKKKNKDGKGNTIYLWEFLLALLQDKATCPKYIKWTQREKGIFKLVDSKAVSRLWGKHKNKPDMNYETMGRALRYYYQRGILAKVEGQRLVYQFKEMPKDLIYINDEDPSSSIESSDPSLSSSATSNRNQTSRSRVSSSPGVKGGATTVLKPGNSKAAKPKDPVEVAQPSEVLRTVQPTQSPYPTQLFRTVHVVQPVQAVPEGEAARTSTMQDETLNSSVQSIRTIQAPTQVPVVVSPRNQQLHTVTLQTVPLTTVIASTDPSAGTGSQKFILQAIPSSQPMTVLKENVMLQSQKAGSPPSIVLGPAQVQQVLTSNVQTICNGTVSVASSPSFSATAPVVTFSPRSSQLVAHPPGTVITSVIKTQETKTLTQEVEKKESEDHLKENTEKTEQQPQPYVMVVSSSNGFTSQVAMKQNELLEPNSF
# ETV5, sequence (P41161 whole entry): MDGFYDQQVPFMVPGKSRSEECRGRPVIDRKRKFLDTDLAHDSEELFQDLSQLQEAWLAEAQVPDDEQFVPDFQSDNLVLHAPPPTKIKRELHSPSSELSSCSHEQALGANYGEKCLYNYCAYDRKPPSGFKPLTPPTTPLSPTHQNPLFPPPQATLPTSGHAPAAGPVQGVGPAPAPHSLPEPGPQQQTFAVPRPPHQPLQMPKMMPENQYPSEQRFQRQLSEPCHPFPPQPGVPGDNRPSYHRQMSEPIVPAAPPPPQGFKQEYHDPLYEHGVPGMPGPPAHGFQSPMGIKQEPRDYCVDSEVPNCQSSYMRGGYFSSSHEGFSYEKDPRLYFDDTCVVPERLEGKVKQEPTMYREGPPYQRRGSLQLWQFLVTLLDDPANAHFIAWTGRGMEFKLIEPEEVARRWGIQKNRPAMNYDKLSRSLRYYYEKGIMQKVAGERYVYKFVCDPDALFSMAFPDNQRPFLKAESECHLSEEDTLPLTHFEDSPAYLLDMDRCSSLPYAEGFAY
# SPIB, sequence (Q01892 whole entry): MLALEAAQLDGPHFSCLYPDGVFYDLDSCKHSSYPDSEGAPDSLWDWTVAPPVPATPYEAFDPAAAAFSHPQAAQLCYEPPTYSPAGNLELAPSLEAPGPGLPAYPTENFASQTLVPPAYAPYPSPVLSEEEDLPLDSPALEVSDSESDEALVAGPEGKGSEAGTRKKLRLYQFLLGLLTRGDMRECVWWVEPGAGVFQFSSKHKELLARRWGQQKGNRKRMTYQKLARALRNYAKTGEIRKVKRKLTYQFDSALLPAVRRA
sequence,measurement,setting,value
ACCTAT,binding signal,FLI1,"1.18 fold enrichment (6-mer frequency, TF over GST control)"
same,binding signal,ELK1,"1.26 fold enrichment (6-mer frequency, TF over GST control)"
same,binding signal,GABPA,"1.16 fold enrichment (6-mer frequency, TF over GST control)"
same,binding signal,ERG,"1.07 fold enrichment (6-mer frequency, TF over GST control)"
same,binding signal,ELF1,"1.21 fold enrichment (6-mer frequency, TF over GST control)"
same,binding signal,EHF,"1.21 fold enrichment (6-mer frequency, TF over GST control)"
same,binding signal,SPI1,"1.17 fold enrichment (6-mer frequency, TF over GST control)"
same,binding signal,SPIB,"1.15 fold enrichment (6-mer frequency, TF over GST control)"
same,binding signal,ELK3,"1.17 fold enrichment (6-mer frequency, TF over GST control)"
same,binding signal,FEV,"1.15 fold enrichment (6-mer frequency, TF over GST control)"
same,binding signal,ETV5,"1.14 fold enrichment (6-mer frequency, TF over GST control)"
same,binding signal,HSF1,"1.05 fold enrichment (6-mer frequency, TF over GST control)"
same,binding signal,SPIC,"1.11 fold enrichment (6-mer frequency, TF over GST control)"
same,binding signal,ELF4,"1.24 fold enrichment (6-mer frequency, TF over GST control)"
same,binding signal,ELK4,"1.13 fold enrichment (6-mer frequency, TF over GST control)"
same,binding signal,ETV2,"1.28 fold enrichment (6-mer frequency, TF over GST control)"
same,binding signal,ELF3,"1.24 fold enrichment (6-mer frequency, TF over GST control)"
same,binding signal,CRX,"1.09 fold enrichment (6-mer frequency, TF over GST control)"
same,binding signal,ETV1,"1.21 fold enrichment (6-mer frequency, TF over GST control)"
